Experimental findings from PubChem BioAssay (Tox21) are described below.

Unmarked numbers belong to inactive results. Inconclusive results are not listed. The source made the active and inactive calls. Unless noted, the call rests on the fitted dose curve; in most records, active means well fitted curve in the direction sought with a large enough effect in the repeat runs; inconclusive means weak or mixed curves; inactive means no such curve, though single readings can be large; an effect the other way counts as inactive or inconclusive.

Test [1] in a line: qHTS assay to test for compound auto fluorescence at 535 nm (green) in HEK293 cells (AID 720680).
Test [2] in a line: qHTS assay to test for compound auto fluorescence at 460 nm (blue) in HEK293 cell free culture (AID 720681). The gist of the method:
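Test compounds were pinned into cell-free culture medium (DMEM with 10% FBS) and fluorescence was read directly at Ex/Em 405/460 nm. Signals were expressed as fluorescence equivalents of triamterene, with DMSO vehicle as control.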

A short description of test [3]: qHTS assay to test for compound auto fluorescence at 535 nm (green) in HEK293 cell free culture (AID 720682). The gist of the method: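 Each library compound, or DMSO control, is added by pintool to medium alone, comprising DMEM and 10% FBS. Emission at 535 nm following 485 nm excitation is quantified against fluorescein.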
The nature of test [4]: qHTS assay to test for compound auto fluorescence at 590 nm (red) in HEK293 cell free culture (AID 720683). The gist of the method: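 Tox21 10K library compounds were pinned into cell-free DMEM with 10% FBS and fluorescence was read at excitation 540 nm. Activity is expressed as Rose Bengal sodium equivalency.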
Test [5] in a line: qHTS assay to test for compound auto fluorescence at 590 nm (red) in HepG2 cell free culture (AID 720684). The gist of the method:
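Readout: intrinsic compound fluorescence at 590 nm emission after 540 nm excitation, scaled to Rose Bengal sodium. Matrix was cell-free MEM with 10% FBS; DMSO vehicle wells served as control.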

Test [6] is described as follows: qHTS assay to test for compound auto fluorescence at 460 nm (blue) in HepG2 cell free culture (AID 720685). In outline: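 Cell-free plates of MEM plus 10% FBS received 23 nL compound or DMSO vehicle; blue-channel (405/460 nm) intensity scored against triamterene as reference fluorophore.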
Test [7] in a line: qHTS assay to test for compound auto fluorescence at 535 nm (green) in HepG2 cell free culture (AID 720686).
Test [8] is described as follows: qHTS assay to test for compound auto fluorescence at 460 nm (blue) in HepG2 cells (AID 720687). In outline:
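Cells (2,000/well in MEM with 10% FBS) attached overnight at 37 C, then were exposed to compound or DMSO for 1 hr at 37 C, 5% CO2. Fluorescence read at Ex/Em 405/460 nm, expressed as triamterene-equivalent signal.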

Test [9] deals with Glucocorticoid receptor (Homo sapiens) (UniProt P04150). Put plainly: qHTS assay to identify small molecule agonists of the glucocorticoid receptor (GR) signaling pathway (AID 720691; active means well fitted activation curve with a large enough effect in the signal ratio in the repeat runs, not every such curve was filed as active; the % refers to the signal ratio). In outline:
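Steps: seed GR-bla HeLa cells, incubate 4 h at 37 C/5% CO2; pin-transfer DMSO-dissolved compounds; incubate 18 h at 37 C; add LiveBLAzer B/G FRET substrate; after 2 h at room temperature, measure fluorescence.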

Test [10] shares this target. Put plainly: qHTS assay to identify small molecule antagonists of the glucocorticoid receptor (GR) signaling pathway (AID 720692; active means well fitted inhibition curve with a large enough effect in the signal ratio in the repeat runs, not every such curve was filed as active; the % refers to the signal ratio; further: potency means the concentration at half of the fitted maximal effect). The gist of the method:
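Antagonism was scored as loss of dexamethasone-driven (5 nM final) reporter signal in HeLa cells bearing a glucocorticoid response element–beta-lactamase construct, after 18 h compound exposure at 37 C and 2 h FRET substrate loading.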

The nature of test [11]: qHTS assay to identify small molecule antagonists of the glucocorticoid receptor (GR) signaling pathway - cell viability counter screen (AID 720693). Further: nearly all actives have a fitted effect of over 55% in size.
Test [12] is described as follows: qHTS assay for identifying genotoxic compounds that show differential cytotoxicity against isogenic chicken DT40 cell lines with known DNA damage response pathways - wild type cell line (AID 743012). Further: nearly all actives have a fitted effect of over 60% in size. Further: potency means the concentration at half of the fitted maximal effect. The gist of the method:
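Cytotoxicity in repair-proficient parental chicken DT40 cells serves as the comparator for Rad54/Ku70- and Rev3-deficient lines. Cells were exposed to compounds for 40 h at 37 C/5% CO2, and ATP-based luminescence (CellTiter-Glo) measured viability.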

Test [13] can be described thus: qHTS assay for identifying genotoxic compounds that show differential cytotoxicity against isogenic chicken DT40 cell lines with known DNA damage response pathways - Rev3 mutant cell line (AID 743014). Further: nearly all actives have a fitted effect of over 55% in size. Further: potency means the concentration at half of the fitted maximal effect.
The nature of test [14]: qHTS assay for identifying genotoxic compounds that show differential cytotoxicity against isogenic chicken DT40 cell lines with known DNA damage response pathways - Rad54/Ku70 mutant cell line (AID 743015). Further: nearly all actives have a fitted effect of over 60% in size. Further: potency means the concentration at half of the fitted maximal effect.
A short description of test [15]: qHTS assay to identify small molecule antagonists of the androgen receptor (AR) signaling pathway - cell viability counter screen (AID 743033; further: nearly all actives have a fitted effect of over 45% in size).
The nature of test [16]: qHTS assay to identify small molecule antagonists of the androgen receptor (AR) signaling pathway using the MDA cell line - cell viability counter screen (AID 743041; further: nearly all actives have a fitted effect of over 45% in size). The gist of the method: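 qHTS viability read-out; MDA-kb2 AR-luc; R1881-stimulated; 16 h exposure at 37C, 0% CO2; CellTiter-Fluor, 30 min; fluorescence intensity.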
Test [17] in a line: qHTS assay to identify small molecule antagonists of the thyroid receptor (TR) signaling pathway - cell viability counter screen (AID 743064). Further: nearly all actives have a fitted effect of over 50% in size. The gist of the method:
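CellTiter-Fluor readout, 30 min at 37 °C/5% CO2, following 23.5 h incubation of GH3.TRE-Luc cells with test compound and 1 nM T3 (final).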

Test [18] concerns the target Androgen receptor (Homo sapiens) (UniProt P10275). Put plainly: qHTS assay to identify small molecule antagonists of the androgen receptor (AR) signaling pathway (AID 743035; active means well fitted inhibition curve with a large enough effect in the signal ratio in the repeat runs, not every such curve was filed as active; the % refers to the signal ratio; further: potency means the concentration at half of the fitted maximal effect). The gist of the method:
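Steps: seed AR-UAS-bla GripTite HEK293 cells, incubate 4 h at 37C; pin in test compound, then add agonist R1881; incubate 16 h at 37C; add LiveBLAzer B/G FRET substrate, 2 h at room temperature; read fluorescence.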

The target is the same in test [19]. Put plainly: qHTS assay to identify small molecule agonists of the androgen receptor (AR) signaling pathway (AID 743036; active means well fitted activation curve with a large enough effect in the signal ratio in the repeat runs, with a control signal flat, not every such curve was filed as active; the % refers to the signal ratio). In outline: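 Following a 4 h settling period, AR-UAS-bla HEK293 cells were dosed with compounds for 16 h at 37C. A 2 h room-temperature incubation with LiveBLAzer B/G FRET substrate preceded the fluorescence measurement.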
Test [20] shares this target. As to the kind of experiment: qHTS assay to identify small molecule agonists of the androgen receptor (AR) signaling pathway using the MDA cell line (AID 743040; further: nearly all actives have a fitted effect of over 20% in size). The gist of the method:
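Agonist activity is measured as luciferase luminescence in human MDA-kb2 cells whose MMTV reporter responds to both AR and GR. Compounds in DMSO incubate 16 h at 37C, 0% CO2, and ONE-Glo is read after 30 min.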

Chain of Glucocorticoid receptor (Homo sapiens) (P04150 whole entry, looked up): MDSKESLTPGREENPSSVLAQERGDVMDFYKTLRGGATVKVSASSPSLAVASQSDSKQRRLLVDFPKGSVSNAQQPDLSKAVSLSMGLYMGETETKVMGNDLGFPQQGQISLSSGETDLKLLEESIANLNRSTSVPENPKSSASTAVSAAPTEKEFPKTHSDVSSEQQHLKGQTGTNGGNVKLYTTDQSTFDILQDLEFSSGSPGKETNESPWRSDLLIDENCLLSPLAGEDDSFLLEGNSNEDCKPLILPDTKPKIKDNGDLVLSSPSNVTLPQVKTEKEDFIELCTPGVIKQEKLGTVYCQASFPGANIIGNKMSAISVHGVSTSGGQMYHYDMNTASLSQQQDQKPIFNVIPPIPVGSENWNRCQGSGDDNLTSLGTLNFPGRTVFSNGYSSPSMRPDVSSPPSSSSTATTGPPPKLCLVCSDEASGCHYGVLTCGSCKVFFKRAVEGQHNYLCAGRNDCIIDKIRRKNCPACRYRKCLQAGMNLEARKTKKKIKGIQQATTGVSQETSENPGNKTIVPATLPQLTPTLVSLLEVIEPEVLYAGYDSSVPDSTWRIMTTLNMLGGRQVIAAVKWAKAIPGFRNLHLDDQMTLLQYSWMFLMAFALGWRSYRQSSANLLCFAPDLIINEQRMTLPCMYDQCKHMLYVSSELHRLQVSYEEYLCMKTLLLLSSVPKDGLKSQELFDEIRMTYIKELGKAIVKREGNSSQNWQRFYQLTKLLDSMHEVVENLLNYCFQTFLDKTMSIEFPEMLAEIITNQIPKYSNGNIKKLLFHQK
Chain of Androgen receptor (Homo sapiens) (P10275 whole entry, looked up): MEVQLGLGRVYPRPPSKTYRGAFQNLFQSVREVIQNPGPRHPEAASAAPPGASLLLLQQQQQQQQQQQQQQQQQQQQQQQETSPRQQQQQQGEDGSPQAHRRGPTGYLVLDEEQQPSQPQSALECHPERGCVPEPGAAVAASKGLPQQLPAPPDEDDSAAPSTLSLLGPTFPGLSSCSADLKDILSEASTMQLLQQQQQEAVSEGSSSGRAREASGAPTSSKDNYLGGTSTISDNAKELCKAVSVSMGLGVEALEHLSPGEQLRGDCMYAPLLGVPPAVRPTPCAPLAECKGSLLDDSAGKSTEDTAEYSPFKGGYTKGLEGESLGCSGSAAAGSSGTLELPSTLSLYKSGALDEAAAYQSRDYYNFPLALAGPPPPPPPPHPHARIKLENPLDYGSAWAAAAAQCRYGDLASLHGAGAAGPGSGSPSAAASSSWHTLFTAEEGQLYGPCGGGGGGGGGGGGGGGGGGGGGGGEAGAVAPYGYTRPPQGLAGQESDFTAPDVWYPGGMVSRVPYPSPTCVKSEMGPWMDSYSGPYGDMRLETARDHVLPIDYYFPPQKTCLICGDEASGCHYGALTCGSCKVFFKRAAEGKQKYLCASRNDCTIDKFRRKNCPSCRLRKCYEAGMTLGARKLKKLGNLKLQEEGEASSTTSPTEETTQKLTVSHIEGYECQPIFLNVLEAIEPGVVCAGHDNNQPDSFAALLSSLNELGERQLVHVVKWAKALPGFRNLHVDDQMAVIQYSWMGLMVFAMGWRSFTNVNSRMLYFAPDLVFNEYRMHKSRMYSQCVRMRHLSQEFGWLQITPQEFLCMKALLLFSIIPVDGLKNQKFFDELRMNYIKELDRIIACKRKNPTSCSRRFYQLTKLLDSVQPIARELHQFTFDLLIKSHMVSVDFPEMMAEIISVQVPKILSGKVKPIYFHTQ

For `CCOP(=S)(Oc1cnc(C(C)(C)C)nc1)OC(C)C` (stereo not drawn), the call in test [1], in [2], in test [3], in test [4], in test [5] and in test [6] was inactive. Moreover, the compound was classed as inactive in test [7], in [8] and in [9]. The Potency entry in test [10], in test [11], in [15] and in test [16] was “inactive” each time. Moreover, the Potency in [12] is 54.5 µM (active); in test [13], 27.3 µM (active); in [14], 48.6 µM (active).
Turning to `Cc1cccc(C#N)c1`, the outcome in test [1], in test [2], in test [3], in test [4], in test [5] and in test [6] was inactive. Also, the outcome in test [7], in [8] and in test [9] was inactive. The Potency entry in test [10], in [11], in test [12], in [13], in [14] and in [15] was “inactive” each time. For the same compound, the Potency result in test [16] is “inactive”.
`CC1CCC(=O)O1` (stereo not drawn): the compound was called inactive in test [1], in test [2], in test [3], in [4], in [5] and in [6]. For the same compound, the compound was classed as inactive in test [7], in [8] and in test [9]. In addition, the Potency entry in [10], in test [11], in test [12], in test [13], in [14] and in test [15] was “inactive” each time. Moreover, the Potency result in [16] and in test [17] was “inactive” each time.
`c1cc[c]([Hg][c]2ccccc2)cc1`: the result in [1], in test [2], in [3], in [4], in [5] and in [6] was inactive. Further, the outcome in test [7], in [8], in [9] and in test [19] was inactive. Moreover, the Potency in test [10] was 0.347 µM (active); in test [12] it was 0.273 µM (active); in test [13], 0.243 µM (active); in test [14] it was 0.193 µM (active); in test [18] it was 43.6 µM (active). Also, the Potency result in test [11], in test [15], in [20] and in [16] was “inactive” in each case.
`CCCCc1c(C)nc(NCC)[nH]c1=O`: the compound was classed as inactive in [1], in test [2], in test [3], in test [4], in [5] and in [6]. Further, the compound was classed as inactive in test [7], in [8] and in test [9]. For the same compound, the Potency result in [10], in [11], in [12], in test [13], in test [14] and in test [15] was “inactive” each time. Further, in test [16], the Potency result is “inactive”.
Take `ClCCOCOCCCl`: the result in test [1], in test [2], in [3], in test [4], in test [5] and in test [6] was inactive. In addition, the outcome in test [7], in test [8] and in test [9] was inactive. Also, the Potency entry in test [10], in test [11], in test [12], in test [13], in test [14] and in test [15] was “inactive” each time. Further, the Potency result in [16] and in test [17] was “inactive” each time.
On to `BrCCCCCCBr`, for which the outcome in [1], in [2], in [3], in test [4], in test [5] and in test [6] was inactive. Further, the call in test [7], in [8] and in [9] was inactive. Also, the Potency result in [10], in test [11], in [12], in [13], in test [14] and in [15] was “inactive” each time. Further, the Potency result in test [16] is “inactive”.
As for `ClC(Cl)(Cl)C(Cl)(Cl)Cl`, the compound was classed as inactive in test [1], in test [2], in test [3], in test [4], in test [5] and in test [6]. Besides, the call in test [7], in test [8] and in [9] was inactive. Moreover, the Potency entry in test [10], in test [11], in test [12], in test [13], in test [14] and in test [15] was “inactive” in each case. Besides, the Potency entry in [16] is “inactive”.
